Screens deposited in PubChem by National Center for Advancing Translational Sciences (NCATS).
Pf Dd2 inh: Plasmodium falciparum Dd2 growth inhibition; AID 1347417; actives 4.3% (n = 120,000); Potency, µM (doses to about 28.9 µM), without a hit: at the highest dose activity, negative = inhibition, actives largely listed as inhibitors; P. falciparum Dd2 growth, SYBR Green, 72 h; active means well fitted inhibition curve with a large enough effect;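 further: plate controls were DMSO vehicle for no effect and reference drug for full effect; nearly all actives have a fitted effect of over 65% in size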
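Readout: SYBR Green fluorescence, 485 nm excitation, 535 nm emission, after ~16 h lysis at 37C. Before that, Dd2-infected red cells (2.5% hematocrit) grew 72 h with compound, 29 uM top final concentration.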
Active calls of the source: *; i = inactive; [ ] = remark or other dose. The entries come from a sample that favours hits as a whole. Potency means the concentration at half of the fitted maximal effect.

SMILES | Pf Dd2 inh
Cc1cccc(-c2cc(-c3ccccc3)nc(SCC(=O)Nc3ccccc3)c2C#N)c1 | 13.3%
COc1ccc(N2Cc3c(NCCc4ccccc4F)ncnc3N(C)CC2=O)cc1 | i
CN1C(=O)C2(CCN(C(=O)CCCS(N)(=O)=O)CC2)c2ccccc21 | 3.7%
CCSc1ncc(Cl)c(C(=O)Nc2sc3c(c2C(=O)NC)CCCC3)n1 | 19.9%
CCN1CCC(N(Cc2ccc3c(c2)OCO3)C(=O)Nc2ccccc2OC)CC1 | -24.4%
CCN1CCN(Cc2cc3ccc(C)cc3nc2-c2ccc(OC)c(OC)c2)CC1 | -28.8%
Cc1cc(C)c2nc(C)cc(Nc3cccc(C(=O)O)c3)c2c1 | -7.4%
Cc1ccc(CCNC(=O)c2ccc(CS(=O)(=O)Cc3ccc(Cl)cc3)o2)cc1 | 4.2%
CCNC(=O)N[C@H]1C[C@@H](Cc2cc(CN3CCN(c4ccccc4)CC3)on2)C1(C)C | -13.2%[44.1 µM]
CC(C)c1ccc(C2c3c(oc4ccc(Cl)cc4c3=O)C(=O)N2CCCN2CCOCC2)cc1 (configuration not stated) | 6.31µM*
CN1CCC(N[C@H]2C[C@@H](Cc3cc(C(C)(C)C)on3)C2(C)C)CC1 | 5.01µM*
CCn1cc(CN2CC[C@@H]3CN(S(C)(=O)=O)[C@@H]3C2)c(C)n1 | 9.1%
COc1ccc(-c2c(C)c3ccc(O)c(CN4CCCC4)c3oc2=O)cc1 | 3.16µM*
CCC1CCCCN1CCCNC(=O)c1cc2c(Cl)nc3ccc(C)cc3c2s1 (configuration not stated) | 3.55µM*
Cn1cnc(S(=O)(=O)NCC2Cn3cccc3CN2Cc2ccccc2)c1 (configuration not stated) | -15.9%
Cc1ccc(-c2cc(C(F)(F)F)n3nc(C(=O)Nc4ccc(Cl)c(C(F)(F)F)c4)cc3n2)cc1 | 35.1%
CCOc1ccccc1CNC(=O)C1c2ccccc2CC(=O)N1CC (configuration not stated) | -27.6%
CC(C)N1C(=O)C2(CCCC2)C1C(=O)Nc1cccnc1 (configuration not stated) | 18.1%
CCOC(=O)C1CCN(C(=O)c2cc3c(n2C)CCN(Cc2ccccc2)C3)CC1 | 1.58µM*
Cc1cccc(NC(=O)Cn2c(N3CCCCC3)nc(C)c(C)c2=O)c1 | i
Cc1ccccc1-c1nccc2c(=O)cc(C3=CCOCC3)oc12 | 10µM*
Cc1cccc(NC(=O)c2cc(CN3CCOCC3)on2)c1C | -2.1%
CCOc1ccc2ncc3c(-c4cccc(OC)c4)nn(-c4ccccc4)c3c2c1 | i
COc1ccc(N2CC(NC(=O)COc3cccc(C)c3)CC2=O)cc1OC (configuration not stated) | 5.8%
CCOc1ccccc1CN1CCN(c2ccnc(N)n2)CC1CCO (configuration not stated) | i
SMILES | Pf Dd2 inh
COCCn1c(C)cnc1CC1CCN(C(=O)NCCc2ccccc2)C1 (configuration not stated) | -7.6%
COc1ccc2c(c1)c(=O)c(S(=O)(=O)c1ccc(Cl)cc1)cn2Cc1cc(C)ccc1C | 11.2µM*
O=C(c1ccccc1)N1CCC2(C1)C(=NC1CCCCC1)NC(=O)N2c1cc(F)cc(F)c1 (configuration not stated) | 9.0%
O=C(NC1CCCN(c2cc(N3CCCC3)ncn2)C1)c1ccsc1 (configuration not stated) | -13.7%[5.79 µM]
CC(C)Nc1ccnc(N2CCN(Cc3ccccc3F)C(CCO)C2)n1 (configuration not stated) | -22.4%
CCCCC(=O)Nc1ccc2nc(SCC(=O)N3CCCC3)sc2c1 | i
Cc1ccc(C)c(CN2C(=O)c3ccccc3S(=O)(=O)c3ccc(C(=O)NCc4ccccc4)cc32)c1 | 7.08µM*
Cc1ccc(C)c(CSc2nc(-c3ccccc3F)nc3c2Cc2c(CO)cnc(C)c2O3)c1 | 8.91µM*
CN(CC1CCCO1)c1ccc(C(=O)N2CCC(CCn3cccn3)CC2)cn1 (configuration not stated) | -17.2%
CC(=O)N[C@H]1CO[C@H]2[C@@H]1OC[C@@H]2Nc1nccc(-c2cccc(F)c2)n1 | -22.5%[44.1 µM]
CCn1c(=O)c2sccc2n2c(CCC(=O)Nc3ccc(OC)c(Cl)c3)nnc12 | 28.1%
CC(NC(=O)Cn1c(=O)oc2cc(S(=O)(=O)N3CCCCCC3)ccc21)c1ccccc1 (configuration not stated) | 17.0%
O=C(CCC1N=C2c3ccccc3N=C(SCC(=O)NCCc3ccccc3)N2C1=O)NCc1ccc(F)cc1 (configuration not stated) | -19.4%
NCc1ccc(Oc2ccc(F)c(Cl)c2)cc1 | -26.3%[44.1 µM]
COCCN1Cc2nc(Nc3ccc(C(F)(F)F)cc3)ccc2OCC1=O | 12.6µM*
COc1ccc(-c2cc(N3CCCC(NC(=O)Cc4cccs4)C3)n[nH]2)cc1 (configuration not stated) | -11.0%
Cc1ccc(NC(=O)C2CCCN(S(=O)(=O)c3cccc4nsnc34)C2)c(C)c1 (configuration not stated) | -7.4%
Cc1ccc(C2Cn3nnc(-c4noc(-c5cnccn5)n4)c3CO2)cc1 (configuration not stated) | -18.5%
O=c1c2cn[nH]c2nc(SCc2cccc(Br)c2)n1-c1ccc(Cl)cc1 | 9.1%
Cc1cccnc1CC(C)NC(=O)c1cc(Cn2cnc3ccccc32)[nH]n1 (configuration not stated) | -21.7%
CCCNC(=O)C1COC2(CCN(C(=O)Cc3ccccc3)CC2)N1C(=O)c1ccc(OC)cc1 (configuration not stated) | -6.6%
CCC1=C(c2ccc(C)cc2)S(=O)(=O)N=C1N1CCC(C(=O)NCCc2ccc(Cl)cc2)CC1 | 8.91µM*
Cc1ccc2[nH]c(=O)c(CCC(=O)NCc3ccco3)cc2c1 | i
COc1ccc2nc(N(Cc3cccnc3)C(=O)CCc3ccccc3)sc2c1 | 1µM*
Cc1ccc(CN2CCC(CNC(=O)Nc3ccc(C)c(C)c3)C2)cc1 (configuration not stated) | -5.1%
SMILES | Pf Dd2 inh
CC(C)C(NS(=O)(=O)c1cccc2cccnc12)C(=O)Nc1ccc(OC(F)(F)F)cc1 (configuration not stated) | 10µM*
Cc1c(CN2CCC3(CC2)COC(=O)O3)c(=O)n(-c2ccccc2)n1C | 11.0%
CCCN1CCN(CCCNC(=O)c2cc3c(s2)-c2c(C)cccc2OC3)CC1 | i
CN1CC(=O)N(c2ccccc2)Cc2c1ncnc2N1CCC(O)CC1 | 0.3%
O=C(c1ccc(CS(=O)c2ccccc2Cl)o1)N1CCN(c2cccc(Cl)c2)CC1 (configuration not stated) | -15.3%
COc1ccc(OC)c(CCNC(=O)CCCn2c(=O)c3cccn3c3ccc(F)cc32)c1 | -6.9%
Oc1cc(-c2csc3ccccc23)cc2c1OCCNC2 | i
COc1cccc(-c2noc(-c3ccc(NCCCSC)nc3)n2)c1OC | i
CCOc1ccc(NC(=O)CCc2c(C)nc3nc(C)nn3c2C)cc1 | i
CCCN1CCCC2(Cc3ccccc3CN(C(=O)CCCC(=O)O)C2)C1 (configuration not stated) | -6.2%
COc1cccc(C(=O)N2CCC3(CC2)OCC(C(=O)N2CCCC2)N3C(=O)c2ccccc2C)c1 (configuration not stated) | i
CN1CCC(N[C@@H]2CO[C@H](CNC(=O)N3CCOCC3)[C@H]2O)CC1 | -3.1%[44.1 µM]
CC(=O)Nc1cc(-c2cc(C(=O)NCc3cccnc3)c3c(c2)N(C)CCO3)ccn1 | -16.8%[44.1 µM]
Cc1ccc(-c2nn3c(C)nnc3c3ccccc23)cc1S(=O)(=O)NC(C)(C)CO | -28.7%
CCc1ccc(-n2c(=O)c3c4c(sc3n(CC(=O)N3CCCCC3CC)c2=O)CCC4)cc1 (configuration not stated) | i
COc1ccc(NC(=O)C2=C(C)Nc3nc(SC)nn3C2c2cc(OC)ccc2OC)cc1 (configuration not stated) | 31.0%
COCCN1Cc2ccc(Nc3ccc(OC)cc3)nc2C(C)(C(=O)NCC2CC2)C1 (configuration not stated) | i
O=C1COc2ccc(Nc3ccccc3)nc2CN1CCOc1ccccc1 | -8.9%[44.1 µM]
